Reference: PubChem BioAssay (NCI)
Compounds without any hit were thinned out: in the full panel of roughly 79,000, 15% have a hit. Unmarked numbers belong to inactive results. Cut-off read from the data, not from the text of the source: active = growth inhibition above about 70%; inactive = the rest. Where a SMILES comes first, the peptide text is derived from it. The star is where a group is joined. Boc = CC(C)(C)OC(=O)*

Assay: NCI Yeast Anticancer Drug Screen. Data for the sgs1 mgt1 strain (AID 161);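 note: 0% = growth of cultures given vehicle only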
Settings: S. cerevisiae sgs1 mgt1 strain, at 50.0 µM, stronger effect = higher value
How it was run: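 Mutant yeast exposed to compound; growth scored against vehicle-only wells.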

Structure (SMILES) | growth inhibition [%]
CC(C)[C@@H]1CC[C@@H](C)C[C@H]1OC(=O)/C=C1\C(C(=O)O[C@@H]2C[C@H](C)CC[C@H]2C(C)C)[C@H]2C=C[C@@H]1O2 (stereo not given in full) | -9.35
COc1cc([N+](=O)[O-])ccc1NC(=O)C(Br)C(Br)c1ccccc1 (stereo not given) | 10.6
COc1ccc(C(=O)c2ccc(Cl)cc2)c(O)c1OC | -1.7
Cc1cc(=O)[nH]c(NN2C(Cl)C(=O)C2c2cccc(Cl)c2)n1 (stereo not given) | -9.4
COC(=O)CNC(=O)C(CC(C)C)NC(=O)C(CC(C)C)NC(=O)OC(C)(C)C (stereo not drawn) (Boc-Leu-Leu-Gly-OMe; configuration not given here) | 32.1
CCC1(C)OC(C)CC(C)(C)O1 (stereo not given) | -25.4
OCc1ccccc1CO | -9.25
Oc1ccc(Br)cc1C1Nc2ccccc2S1 (stereo not given) | 0.4
CN(C(=N)N)c1ccc(C(=O)Oc2ccc([N+](=O)[O-])cc2)cc1 | 29.6
CC1(C)OC(C(CCl)OS(C)(=O)=O)C(C(CCl)OS(C)(=O)=O)O1 (stereo not given) | -5.7
Nc1cc2c(cc1Br)-c1cc(Cl)c(Cl)cc1C2=O | -7.15
COc1cc(-c2c(C)c(C)nc(OC)c2C#N)cc(OC)c1OC | -24
CCCCCN(CCCCC)C(C)=O | 2.3
O=C1C(c2ccccc2Cl)[C@H]2CC=C[C@H]2N1O (stereo not given in full) | -8.4
O=S(=O)(Nc1ncccn1)c1ccc(N=NSC2=NC=NC3=NC=NC32)cc1 (stereo not given) | 20.5
